The source of these data is PubChem BioAssay AID1463 (National Center for Advancing Translational Sciences (NCATS), 2008).

Out of some 280,000 compounds screened, about 2,600 (0.93%) were called active. Another 8% or so got no clear call; they are omitted. Many of the other results were omitted from the sample, so actives are more common in it than they were. Unmarked numbers belong to inactive results. Calls come from the whole dose curve; as a rule, active = well fitted curve in the direction sought with a large enough effect; inconclusive = small, poorly fitted or top-dose-only effect; inactive = flat fitted curve, though single readings scatter.
% is set by controls: 0 for no effect and ±100 for the full control effect; potency is the fitted concentration of half-maximal effect; tags give direction and shape of the fitted curve or compound fluorescence and quenching.

A short description of the assay: Counterscreen qHTS for Inhibitors of Tau Fibril Formation, Fluorescence Polarization. Note: nearly all actives have a fitted effect of over 55% in size. To be noted: tau K18 P301L Alexa594 fluorescence, heparin fibrillization; series mostly up to 57.7 µM; activity change, negative = decrease: at the top concentration. The method, boiled down: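 Human tau K18 P301L (15 uM unlabeled, 0.24 uM Alexa 594-labeled) in 100 mM sodium acetate pH 7 with 20 uM heparin, 6 hr at 37 C. ThT 30 uM added, 1 hr ambient; Alexa 594 FP and total fluorescence read at 555/632 nm.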
(The purpose of a counterscreen is to sort out artefacts and off-target activity.)
`CN(C)c1ccc(/C=N/N(Cc2ccccc2)c2ccccc2)cc1`: the “activity change, negative = decrease” value is 6.03%.

Regarding `O=C(NNc1c2ccccc2nc2ccccc12)c1cc2ccccc2cc1O`, the Potency is 4.47 µM [quencher] (active).

In the case of `COc1cc(NS(=O)(=O)c2cccs2)cc(OC)c1`, the “activity change, negative = decrease” value is -14.8%.

Consider `Fc1ccc2[nH]c3c(N4CCN(Cc5ccc6c(c5)OCO6)CC4)ncnc3c2c1`, for which the Potency was 25.1 µM [quencher] (active).

For `Cc1nnc(SCC(=O)NCc2ccccc2Cl)c2nn(-c3ccccc3)c(C)c12`, the “activity change, negative = decrease” value is -3.68%.

Regarding `CCOC(=O)c1csc(NC(=O)Nc2cccc(OC)c2)n1`, the “activity change, negative = decrease” value was -1.36%.

On to `COc1cccc(NC(=S)NCc2ccco2)c1`, for which the “activity change, negative = decrease” value was 1.26%.

Take `CCN(C(=O)Cn1cnc2sc(C)c(S(=O)(=O)N3CCN(c4ncccn4)CC3)c2c1=O)c1ccccc1F`: the “activity change, negative = decrease” value is -6.1%.

Take `Cc1ccc(C)c(CNC(=O)c2cc3ccccn3n2)c1`: the “activity change, negative = decrease” value is -15.9%.

On to `O=C(CCN1c2ccccc2Sc2ccccc21)Nc1ccccc1`, for which the Potency was 11.2 µM [quencher] (active).

In the case of `O=[N+]([O-])c1cc(S(=O)(=O)Nc2cccc(Cl)c2)ccc1N=Nc1c(O)[nH]c2ccccc12`, the Potency was 14.1 µM [quencher] (active).

Take `COc1ccc(CCNC(=O)c2c3c(nc4ccccc24)C(=O)N(C2CCCCC2)C3)cc1OC`: the “activity change, negative = decrease” value was 2.98%.

As for `CCCNc1ncnc2c1c(-c1ccccc1)cn2-c1ccc(OCC)cc1`, the “activity change, negative = decrease” value was -8.19%.

Consider `Oc1ccc2ccccc2c1C=Nc1ccccc1`, for which the “activity change, negative = decrease” value was -20.7%.

Turning to `Cc1cc(NC(=O)Nc2ccccc2)n(-c2ccccc2)n1`, the “activity change, negative = decrease” value is -4.86%.

Turning to `O=C(CC(c1cccs1)N1Cc2ccccc2C1=O)Nc1ccc(F)c(F)c1` (stereo not given), the “activity change, negative = decrease” value was -5.76%.

As to `CCC(=O)N1CCc2cc(CNS(=O)(=O)c3ccc(Br)s3)ccc21`, the “activity change, negative = decrease” value is -5.99%.

On to `CCC1=Nc2cc(C(=O)NCCCOC(C)C)ccc2Sc2ccc(C)cc21`, for which the “activity change, negative = decrease” value is 3.29%.

With `CCSc1nc(-c2ccc(OC)cc2)cc(-c2ccc(OC)cc2)c1C#N`, the “activity change, negative = decrease” value was -20.3%.

On to `O=C1Cc2cc(S(=O)(=O)Nc3ccc(OC(F)(F)F)cc3)cc3c2N1CCC3`, for which the “activity change, negative = decrease” value is -22.8%.

Regarding `CCOc1ccccc1CNC(=O)c1cnc2c(-c3ccc(OCC)c(OCC)c3)c(C)nn2c1C`, the “activity change, negative = decrease” value was -23.8%.

Take `CCn1c(C)c(C)c2cc(C(=O)NCCc3cc(OC)ccc3OC)ccc21`: the “activity change, negative = decrease” value was -21.3%.

As for `Cn1c(C(=O)N2CCC(C(=O)N3CCN(c4ccccc4)CC3)CC2)cc2sccc21`, the “activity change, negative = decrease” value is -5.95%.

Consider `O=C(CSc1nc2ccccc2s1)Nc1ccc(C(=O)O)cc1`, for which the “activity change, negative = decrease” value is -1.03%.

Take `CCOc1ccc(OCC)c(NC(=O)c2c(C)nn(-c3ccccc3)c2-n2cccc2)c1`: the “activity change, negative = decrease” value was -22.7%.

Regarding `COc1cccc2sc(Nc3nc(C)c(C(C)=O)s3)nc12`, the “activity change, negative = decrease” value is -19.8%.

In the case of `O=C(O)c1cccc(S(=O)(=O)Nc2ccc(O)cc2Sc2nc3ccccc3s2)c1`, the “activity change, negative = decrease” value is -11.3%.

Consider `C=C(C)COc1ccc(-c2n[nH]c(C)c2-c2ccccc2OC)c(O)c1`, for which the Potency is 17.8 µM [quencher] (active).

Turning to `CCCCNC(=O)CCNC(=O)c1ccc(C(C)(C)C)cc1`, the “activity change, negative = decrease” value is -8.92%.

For `CCN(CC)c1ccc2oc(=O)c(C)nc2c1`, the Potency is 12.6 µM [quencher] (active).

As to `O=C1c2ccccc2C(=O)N1CCCc1nc(-c2ccccc2)no1`, the “activity change, negative = decrease” value was -12.6%.

Consider `CC(C)c1ccc(S(=O)(=O)Nc2ccc(O)c(Sc3nc4ccccc4s3)c2)cc1`, for which the Potency was 14.1 µM [quencher] (active).

For `Cc1csc(NC(=O)Nc2ccccc2[N+](=O)[O-])n1`, the “activity change, negative = decrease” value was -19.4%.

Consider `O=C(CN1CCN(CC(=O)Nc2ccc3c(c2)OCO3)CC1)Nc1ccc(F)cc1`, for which the “activity change, negative = decrease” value is -2.95%.

Turning to `COc1ccccc1Cc1nc2ccccc2nc1SCC(=O)N1CCCc2ccccc21`, the “activity change, negative = decrease” value was -9.37%.
